Set-up in all cases: scale not given: direction of the effect not stated beside the values
For assay [1], the target named is Protein translocase subunit SecA (Escherichia coli (strain K12)) (UniProt P10408). Kind of assay: Assay to Identify E. coli SecA ATPase Inhibitors. The format is functional. The following applies: 30 µM.
Assay [2] addresses T1, Ubiquitin-activating enzyme e1, putative (Leishmania donovani (strain BPK282A1)) (UniProt E9BSI1).
T1 sequence (whole entry): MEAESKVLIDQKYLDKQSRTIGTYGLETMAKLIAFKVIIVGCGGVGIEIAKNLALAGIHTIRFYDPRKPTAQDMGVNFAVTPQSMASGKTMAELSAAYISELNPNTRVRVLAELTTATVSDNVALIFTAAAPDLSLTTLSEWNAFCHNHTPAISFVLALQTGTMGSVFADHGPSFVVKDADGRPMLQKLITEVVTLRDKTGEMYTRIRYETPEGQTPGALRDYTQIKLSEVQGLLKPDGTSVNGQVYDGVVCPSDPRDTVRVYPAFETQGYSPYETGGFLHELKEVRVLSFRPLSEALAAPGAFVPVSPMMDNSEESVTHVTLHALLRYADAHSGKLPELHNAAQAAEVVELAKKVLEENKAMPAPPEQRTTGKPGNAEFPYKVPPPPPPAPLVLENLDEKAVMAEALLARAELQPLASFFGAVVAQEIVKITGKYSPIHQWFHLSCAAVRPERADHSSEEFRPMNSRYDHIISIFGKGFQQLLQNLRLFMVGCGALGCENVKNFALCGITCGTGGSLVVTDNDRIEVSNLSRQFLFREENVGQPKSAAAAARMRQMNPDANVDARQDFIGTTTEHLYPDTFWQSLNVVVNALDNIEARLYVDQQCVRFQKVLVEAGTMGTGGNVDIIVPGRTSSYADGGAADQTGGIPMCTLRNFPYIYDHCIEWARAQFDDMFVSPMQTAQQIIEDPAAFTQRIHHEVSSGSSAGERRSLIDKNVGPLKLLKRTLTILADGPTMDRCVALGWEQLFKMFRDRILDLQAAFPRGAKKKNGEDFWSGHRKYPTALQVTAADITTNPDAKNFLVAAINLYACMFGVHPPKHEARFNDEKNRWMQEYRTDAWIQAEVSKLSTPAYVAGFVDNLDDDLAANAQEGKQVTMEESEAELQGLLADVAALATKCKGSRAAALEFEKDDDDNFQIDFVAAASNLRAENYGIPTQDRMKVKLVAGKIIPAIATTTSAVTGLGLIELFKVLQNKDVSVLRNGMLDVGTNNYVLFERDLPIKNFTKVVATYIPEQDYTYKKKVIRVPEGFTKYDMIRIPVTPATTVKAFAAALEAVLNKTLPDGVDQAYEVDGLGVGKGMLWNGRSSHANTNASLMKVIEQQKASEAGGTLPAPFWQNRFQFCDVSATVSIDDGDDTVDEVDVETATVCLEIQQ
Kind of assay: Leishmania donovani Ubiquitin Activating Enzyme (LdE1). The assay is classed as functional. The following applies: 30 µM.

The target of assay [3] is AMP-activated protein kinase, AMPK (Homo sapiens) (UniProt P54646+O43741+P54619+Q9UGJ0+Q9Y478+Q13131+Q9UGI9). Kind of assay: AMP-dependent Kinase enzyme assay. An in vitro enzyme assay that detects ADP turnover that is directly proportional to AMPK activity. This uses naive AMPK that is activated during the assay with MK-8722. The assay is classed as functional. The settings on record: 30 µM.

Assay [4] addresses Sialic acid-binding Ig-like lectin 9 (Homo sapiens) (UniProt Q9Y336). Kind of assay: Hs-Siglec9 ALPHAscreen SOP 20170721. The settings on record: 10 µM.
Assay [5] deals with Trypanosoma cruzi. Kind of assay: Trypanosoma cruzi phosphomannomutase and mannose-1-phosphate guanylyltransferase assay. The assay is classed as functional. The following applies: 10 µM.
The target in assay [6] is T2, Arginase-2, mitochondrial (Homo sapiens) (UniProt P78540).
T2 sequence (whole entry): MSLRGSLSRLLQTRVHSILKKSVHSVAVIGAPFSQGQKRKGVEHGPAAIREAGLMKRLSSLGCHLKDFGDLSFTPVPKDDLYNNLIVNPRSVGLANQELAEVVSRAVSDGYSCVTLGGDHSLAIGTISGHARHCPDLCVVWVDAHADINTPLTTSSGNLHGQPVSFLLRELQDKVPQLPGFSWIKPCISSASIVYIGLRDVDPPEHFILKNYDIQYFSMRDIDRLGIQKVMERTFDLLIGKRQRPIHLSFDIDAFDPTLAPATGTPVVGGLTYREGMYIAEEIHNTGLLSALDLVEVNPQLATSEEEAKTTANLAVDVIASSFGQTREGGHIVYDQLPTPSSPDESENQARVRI
Put plainly: in vitro enzyme assay to detect the production of urea directly proportional to the activity of Arginase II. Note: in the data most compounds retested in dose-response had high values. The following applies: 33.3 µM. The assay is classed as functional.

Assay [7] addresses T3, Proteasome subunit beta (Trypanosoma cruzi) (UniProt O96673).
T3 sequence (whole entry): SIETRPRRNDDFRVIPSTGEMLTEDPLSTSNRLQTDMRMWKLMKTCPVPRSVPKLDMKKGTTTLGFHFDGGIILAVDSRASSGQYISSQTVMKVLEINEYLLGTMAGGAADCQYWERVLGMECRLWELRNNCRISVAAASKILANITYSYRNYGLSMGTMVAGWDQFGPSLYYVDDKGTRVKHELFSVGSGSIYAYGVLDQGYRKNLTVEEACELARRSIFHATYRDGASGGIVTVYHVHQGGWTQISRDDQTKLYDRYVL
Put plainly: Trypanosoma cruzi proteasome chymotrypsin-like activity (TcProtChymo) assay. Note: in the data most compounds retested in dose-response had high values. The format is functional. The settings on record: 9.37 µM.

For assay [8], the species on record is Homo sapiens. Kind of assay: To identify inhibition of the IFN signalling (Jak-Stat) pathway via expression of an eGFP reporter gene under the control of an IFN-stimulated response element (ISRE) containing MxA promoter. The settings on record: 30 µM. The format is functional. (In a reporter assay the amount or activity of a reporter protein is the signal.)

Assay [9] addresses T4, Tyrosyl-tRNA synthetase, putative (Trypanosoma cruzi (strain CL Brener)) (UniProt Q4DSP6).
T4 sequence (whole entry): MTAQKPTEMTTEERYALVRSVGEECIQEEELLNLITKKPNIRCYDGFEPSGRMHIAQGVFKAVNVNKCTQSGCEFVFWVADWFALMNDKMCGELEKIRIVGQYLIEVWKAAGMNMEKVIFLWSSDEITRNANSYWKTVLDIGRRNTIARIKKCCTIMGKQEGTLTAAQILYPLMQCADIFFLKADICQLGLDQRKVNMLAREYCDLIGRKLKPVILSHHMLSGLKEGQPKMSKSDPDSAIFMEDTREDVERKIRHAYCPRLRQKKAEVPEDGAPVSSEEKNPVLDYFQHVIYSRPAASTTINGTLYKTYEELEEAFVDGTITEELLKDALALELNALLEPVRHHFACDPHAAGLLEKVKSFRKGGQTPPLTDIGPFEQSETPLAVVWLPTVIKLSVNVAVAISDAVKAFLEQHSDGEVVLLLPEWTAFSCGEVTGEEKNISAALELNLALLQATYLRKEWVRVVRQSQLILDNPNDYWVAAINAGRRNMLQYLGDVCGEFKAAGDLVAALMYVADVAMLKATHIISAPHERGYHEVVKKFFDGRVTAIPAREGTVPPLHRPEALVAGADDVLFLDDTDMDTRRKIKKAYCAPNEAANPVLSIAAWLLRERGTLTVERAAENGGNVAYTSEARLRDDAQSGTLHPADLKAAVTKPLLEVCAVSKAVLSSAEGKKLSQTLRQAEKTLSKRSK
Put plainly: Trypanosoma cruzi tyrosyl tRNA synthetase (TcYRS) _High Tyrosine SOP. Note: in the data most compounds retested in dose-response had high values. The format is functional. The following applies: 30 µM.

The target in assay [10] is T4, Tyrosyl-tRNA synthetase, putative (Trypanosoma cruzi (strain CL Brener)). Kind of assay: Trypanosoma cruzi tyrosyl tRNA synthetase (TcYRS) SOP. The assay is classed as functional. The following applies: 30 µM.
The target in assay [11] is Chromo domain-containing protein 1 (Saccharomyces cerevisiae (strain ATCC 204508 / S288c) (Baker's yeast)) (UniProt P32657). Put plainly: ScCHD-1 Enzyme Inhibition Assay. Note: in the data most compounds retested in dose-response had high values. The format is functional. The following applies: 30 µM.
Sequence of Chromo domain-containing protein 1 (Saccharomyces cerevisiae (strain ATCC 204508 / S288c) (Baker's yeast)) (P32657 whole entry, the tested form may be a part): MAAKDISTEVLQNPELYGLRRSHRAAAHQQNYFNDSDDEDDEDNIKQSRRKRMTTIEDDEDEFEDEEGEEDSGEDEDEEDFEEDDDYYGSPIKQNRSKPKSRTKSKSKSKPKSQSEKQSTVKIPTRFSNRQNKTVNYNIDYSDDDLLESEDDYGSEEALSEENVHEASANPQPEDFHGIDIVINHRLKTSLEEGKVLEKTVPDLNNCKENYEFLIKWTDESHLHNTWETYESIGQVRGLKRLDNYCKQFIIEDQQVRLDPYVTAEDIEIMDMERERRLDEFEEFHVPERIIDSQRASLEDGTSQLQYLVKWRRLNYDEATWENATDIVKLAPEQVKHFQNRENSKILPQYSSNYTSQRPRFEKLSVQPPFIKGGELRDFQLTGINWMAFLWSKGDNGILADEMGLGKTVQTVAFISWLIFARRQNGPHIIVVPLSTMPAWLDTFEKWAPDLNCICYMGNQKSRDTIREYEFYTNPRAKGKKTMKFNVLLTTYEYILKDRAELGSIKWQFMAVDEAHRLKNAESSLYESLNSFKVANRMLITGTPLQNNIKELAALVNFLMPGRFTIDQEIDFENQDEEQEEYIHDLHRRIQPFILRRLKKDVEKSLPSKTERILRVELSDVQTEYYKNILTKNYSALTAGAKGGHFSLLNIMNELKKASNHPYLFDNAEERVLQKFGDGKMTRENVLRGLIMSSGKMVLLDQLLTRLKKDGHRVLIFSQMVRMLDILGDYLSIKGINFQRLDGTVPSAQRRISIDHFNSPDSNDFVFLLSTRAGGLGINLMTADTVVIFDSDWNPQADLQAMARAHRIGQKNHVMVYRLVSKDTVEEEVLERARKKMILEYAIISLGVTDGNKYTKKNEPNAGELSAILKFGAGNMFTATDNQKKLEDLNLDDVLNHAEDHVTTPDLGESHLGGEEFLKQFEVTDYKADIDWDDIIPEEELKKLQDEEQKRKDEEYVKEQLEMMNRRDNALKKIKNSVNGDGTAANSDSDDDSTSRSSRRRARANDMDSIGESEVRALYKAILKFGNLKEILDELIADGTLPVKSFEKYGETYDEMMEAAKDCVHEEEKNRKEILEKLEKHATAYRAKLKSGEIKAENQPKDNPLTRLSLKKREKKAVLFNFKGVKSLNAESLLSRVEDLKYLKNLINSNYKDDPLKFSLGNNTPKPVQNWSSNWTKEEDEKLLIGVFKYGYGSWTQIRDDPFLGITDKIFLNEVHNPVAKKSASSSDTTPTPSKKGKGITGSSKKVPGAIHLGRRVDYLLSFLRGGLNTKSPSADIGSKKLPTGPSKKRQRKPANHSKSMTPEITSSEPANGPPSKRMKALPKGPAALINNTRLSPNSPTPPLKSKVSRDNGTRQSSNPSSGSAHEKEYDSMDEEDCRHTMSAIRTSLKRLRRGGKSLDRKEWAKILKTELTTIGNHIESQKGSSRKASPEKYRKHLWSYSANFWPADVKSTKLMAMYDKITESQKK

For some of these results: Measured potencies and affinities stand elsewhere.

Sequence of Protein translocase subunit SecA (Escherichia coli (strain K12)) (P10408 whole entry): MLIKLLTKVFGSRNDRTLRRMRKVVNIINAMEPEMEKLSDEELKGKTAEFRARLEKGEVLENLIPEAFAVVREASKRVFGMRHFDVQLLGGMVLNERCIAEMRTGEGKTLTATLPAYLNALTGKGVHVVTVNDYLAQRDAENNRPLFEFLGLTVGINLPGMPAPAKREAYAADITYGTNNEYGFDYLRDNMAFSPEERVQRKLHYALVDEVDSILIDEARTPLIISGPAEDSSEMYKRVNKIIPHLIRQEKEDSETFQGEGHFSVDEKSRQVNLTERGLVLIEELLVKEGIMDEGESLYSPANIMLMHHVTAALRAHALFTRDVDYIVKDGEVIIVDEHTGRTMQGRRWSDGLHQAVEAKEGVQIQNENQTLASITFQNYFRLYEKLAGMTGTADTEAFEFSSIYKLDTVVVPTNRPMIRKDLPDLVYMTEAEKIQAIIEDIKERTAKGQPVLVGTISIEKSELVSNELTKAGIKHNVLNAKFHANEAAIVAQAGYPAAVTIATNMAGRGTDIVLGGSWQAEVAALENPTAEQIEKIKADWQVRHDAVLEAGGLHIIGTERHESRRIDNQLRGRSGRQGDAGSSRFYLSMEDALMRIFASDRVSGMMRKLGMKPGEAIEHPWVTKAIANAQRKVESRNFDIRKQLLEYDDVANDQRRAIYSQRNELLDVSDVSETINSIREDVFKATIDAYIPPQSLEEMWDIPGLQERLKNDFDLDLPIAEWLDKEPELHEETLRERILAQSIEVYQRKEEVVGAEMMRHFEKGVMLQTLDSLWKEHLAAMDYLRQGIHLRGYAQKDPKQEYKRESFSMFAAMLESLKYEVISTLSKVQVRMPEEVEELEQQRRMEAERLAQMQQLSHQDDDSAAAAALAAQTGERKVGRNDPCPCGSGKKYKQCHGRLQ
Sequence of Sialic acid-binding Ig-like lectin 9 (Homo sapiens) (Q9Y336 whole entry): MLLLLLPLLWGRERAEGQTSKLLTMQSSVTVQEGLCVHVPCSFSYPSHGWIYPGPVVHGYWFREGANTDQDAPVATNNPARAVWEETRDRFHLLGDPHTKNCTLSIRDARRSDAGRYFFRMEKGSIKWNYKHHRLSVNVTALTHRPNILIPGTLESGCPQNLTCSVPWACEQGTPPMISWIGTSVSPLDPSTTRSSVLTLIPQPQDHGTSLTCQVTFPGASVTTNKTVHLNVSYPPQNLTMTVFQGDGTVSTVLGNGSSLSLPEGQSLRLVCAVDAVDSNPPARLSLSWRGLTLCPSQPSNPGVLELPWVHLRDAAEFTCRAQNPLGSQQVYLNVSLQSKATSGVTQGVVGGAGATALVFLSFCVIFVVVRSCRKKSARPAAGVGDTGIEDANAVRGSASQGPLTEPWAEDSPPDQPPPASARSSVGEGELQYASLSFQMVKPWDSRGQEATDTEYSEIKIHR

In the case of `COc1ccc(CN2CC[C@@H](O)[C@@H]2Cc2ccccc2)cc1`, the Percent Effect in assay [1] is -7.82%; in assay [2], -1.33%; in assay [3], 7.1%; in [4], -1.98%; in assay [5], -0.589%; in assay [6], -6.16%. Further, the Percent Effect in [7] is 0.924%; in [8], 9.5%; in assay [9], -3.17%; in assay [10], -2.56%; in [11], -5.37%.
On to `CCCn1ccc2ccc(NC(=O)N(C)CCOC)cc21`, for which the Percent Effect in assay [1] was -1.73%; in [2], -10.5%; in assay [3], -6.25%; in assay [4] it was 4.31%; in assay [5], -4.58%; in assay [6] it was 1.18%. The Percent Effect was 9.3% in assay [7]; -9.53% in assay [8]; 1.06% in assay [9]; 5.2% in [10]; -2.86% in [11].
Turning to `CN1CCc2c(C#N)c(NCc3ccco3)n3cnnc3c2C1`, the Percent Effect in assay [1] was -7.61%; in [2], 15.8%; in assay [3], 0.706%; in assay [4], 6.25%; in assay [5] it was 1.07%; in assay [6] it was 0%. Besides, the Percent Effect is 14.5% in assay [7]; -6.85% in assay [8]; 4.25% in assay [9]; 15.6% in assay [10]; -17.9% in assay [11].
With `Cc1cnn(C2CN(Cc3ccc4c(c3)OCCO4)C2)c1`, the Percent Effect in [1] is -0.648%; in [2] it was -2.67%; in assay [3] it was -8.78%; in assay [4] it was 1.34%; in [5], -2.04%; in assay [6] it was -1.56%. The Percent Effect in [7] is 19.9%; in assay [8] it was 8.06%; in assay [9] it was 8.2%; in assay [10], 16.1%; in [11], -8.99%.
Regarding `O=C(NC1CC1)[C@H]1CC[C@@H]2[C@@H](CCN2c2ncc(F)cn2)O1`, the Percent Effect is -3.27% in assay [1]; 2.6% in assay [2]; 0.23% in assay [3]; 1.05% in assay [4]; -0.688% in assay [5]; -2.76% in assay [6]. Also, the Percent Effect in [7] worked out at 4.16%; in [8], 11%; in [9] it was 3.23%; in assay [10], 1.24%; in assay [11], 134%.
Consider `O=C(CCNc1ncccn1)N1CCCC(n2ccnc2)C1` (stereo unspecified), for which the Percent Effect in assay [1] is -7.87%; in assay [2] it was 6.33%; in [3], 7.8%; in assay [4] it was -0.356%; in assay [5], -2.77%; in assay [6], 0.645%. The Percent Effect in assay [7] is 9.78%; in [8], 12%; in assay [9], 8.33%; in assay [10], 15.2%; in [11], -20.9%.
As for `CC(C)(C)C(=O)Cn1nc(-c2ccccc2F)ccc1=O`, the Percent Effect in assay [1] was -3.18%; in assay [2], 6.67%; in assay [3] it was 5.01%; in assay [4], 9.44%; in [5], 0.393%; in assay [6], -10%. For the same molecule, the Percent Effect in assay [7] was 16.6%; in assay [8] it was 5.03%; in assay [9] it was 5.29%; in assay [10] it was 10.3%; in [11], -6.12%.
Consider `CN(C)C(=O)C1CCCN1CCCNC(=O)c1ccccc1F` (stereo unspecified), for which the Percent Effect in [1] was -2.29%; in assay [2], 8.22%; in assay [3], -4.32%; in [4] it was 2.43%; in [5] it was -0.783%; in assay [6], 0.909%. Further, the Percent Effect in [7] was 15.6%; in assay [8] it was 12.8%; in assay [9], 5.38%; in assay [10], 12.5%; in assay [11], -3.39%.
Regarding `Cn1cc(CN2CC[C@@H]3[C@@H](CCC(=O)N3CCC3=CCCCC3)C2)cn1`, the Percent Effect is -5.13% in assay [1]; 8.22% in assay [2]; 4.85% in assay [3]; 0.26% in [4]; 0.992% in [5]; -2.79% in assay [6]. Further, the Percent Effect was 10.7% in [7]; -22.4% in assay [8]; 0% in [9]; 1.24% in assay [10]; 1.06% in [11].
With `COc1ccc2c(O)c(NC(=O)NCC3CC3)cnc2c1`, the Percent Effect in [1] is 1.05%; in assay [2], 14.9%; in [3], 9.57%; in assay [4] it was -7.59%; in assay [5], -1.38%; in assay [6] it was -4.87%. Moreover, the Percent Effect in assay [7] is 14.7%; in assay [8], 7.86%; in assay [9], 2.15%; in [10], 9.09%; in assay [11], -11.6%.
Turning to `Fc1ccccc1-c1noc2c1CN(CC1CC1)CC2`, the Percent Effect was -0.719% in assay [1]; 13.7% in [2]; 1.26% in [3]; 4.91% in assay [4]; 5.68% in assay [5]; 1.36% in assay [6]. Moreover, the Percent Effect in assay [7] is 17%; in assay [8] it was 11.6%; in [9], 7.53%; in assay [10], 20%; in [11] it was -0.386%.

Source of the values: ChEMBL document CHEMBL3988442, “University of Dundee, Small-Polar-MMV Screening Library” (2021).
